Reference: PubChem BioAssay AID624330 (Southern Research Specialized Biocontainment Screening …, 2012)
Out of some 340,000 compounds screened, about 2,100 (0.62%) were called active.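 The calls were made as follows: active = first-screen hits whose inhibition reached a set limit at any dose in the follow-up dose series; inconclusive = inhibition above the set first-screen limit but never retested; inactive = the rest.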 The list is a sample of the results. Entries with a potency or affinity are not part of this list.

Target: Rac GTPase-activating protein 1 (Homo sapiens) (UniProt Q9H0H5)
Sequence (Q9H0H5 whole entry, looked up): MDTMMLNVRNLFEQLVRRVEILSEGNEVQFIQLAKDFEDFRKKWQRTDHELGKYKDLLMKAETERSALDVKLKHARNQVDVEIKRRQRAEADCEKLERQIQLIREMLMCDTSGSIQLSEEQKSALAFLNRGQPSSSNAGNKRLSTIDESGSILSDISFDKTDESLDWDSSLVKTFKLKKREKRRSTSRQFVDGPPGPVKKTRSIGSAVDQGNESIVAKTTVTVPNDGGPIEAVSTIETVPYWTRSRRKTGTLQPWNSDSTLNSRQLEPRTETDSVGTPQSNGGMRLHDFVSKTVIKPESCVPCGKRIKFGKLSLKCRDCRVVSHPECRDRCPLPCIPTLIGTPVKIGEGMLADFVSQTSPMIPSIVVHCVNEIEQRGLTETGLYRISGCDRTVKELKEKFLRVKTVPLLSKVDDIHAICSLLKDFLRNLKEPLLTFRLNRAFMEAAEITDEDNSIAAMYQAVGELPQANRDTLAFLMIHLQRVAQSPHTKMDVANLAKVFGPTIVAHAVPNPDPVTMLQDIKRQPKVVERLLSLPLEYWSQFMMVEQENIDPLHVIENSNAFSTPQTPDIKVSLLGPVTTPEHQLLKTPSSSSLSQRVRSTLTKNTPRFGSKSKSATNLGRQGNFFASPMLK
Experiment: blockers of MgcRacGAP-driven Rac1 GTP hydrolysis – biochemical, ADP Hunter fluorescence, primary and confirmatory, confirmation (AID 624330);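 also: fluorescence reports GDP produced by GAP-driven GTP hydrolysis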
Conditions: MgcRacGAP-stimulated Rac1 GTP hydrolysis, at 30 µM, active compounds read high, GST-tagged Rac1 F28L mutant substrate

inhibition, inactive:
Cn1c(NN)nc2sc3c(c2c1=O)CC(C)(C)OC3 -17.1%, O=S(=O)(Nc1ccc(N2CCOCC2)cc1)c1ccc(F)cc1 6.7%, CSCC[C@H](NS(=O)(=O)c1ccc(C)cc1)C(=O)N1CCC(C(=O)N[C@@H](C)C(=O)O)CC1 -1.38%, O=C(CN1CCN(c2ccc(F)cc2)CC1)N(C1CCCC1)C1CCS(=O)(=O)C1 (configuration not stated) 3.6%, O=C(CN1CCN(c2cccc(C(F)(F)F)c2)CC1)N(C1CC1)C1CCS(=O)(=O)C1 (configuration not stated) -5.48%, CCOC(=O)c1c(C)[nH]c(C(=O)OCC(=O)Nc2cc(C)c(Cl)cc2OC)c1C 10.4%, Cc1ccc(NC(=O)N2CCCC2C(=O)NCc2ccc3c(c2)OCO3)cc1 (configuration not stated) 2.95%, CC(C)Nc1nc(Oc2ccc(=O)n(-c3ccccc3)n2)nc(N(C)C)n1 12%, COc1cccc(N2CCN(C(=S)Nc3ccc(C)cc3C)CC2)c1 12.4%, O=C(Nc1ccc(F)cc1)c1cncs1 9.26%, CC[n+]1c(/C=C2\C=C(C)CC(C)(C)C2)sc2ccccc21 31.8%, C=CC[n+]1ccc(/C=C2\C=Cc3cc(C)ccc3N2CC)c2ccccc21 17%, CCc1cc2c(SCC(=O)NC3CCCC3)ncnc2s1 6.67%, COc1cccc(NC(=O)[C@@H]2CCC(=O)N2C2OC(=O)c3ccccc32)c1 (some centres not stated) -0.84%, CC(=O)Nc1ccc(NC(=O)Cn2cnc(S(=O)(=O)N3CCOCC3)c2)cc1 -16.8%, Cc1ccc(CNC(=O)CSCc2ccccc2)cc1 10.2%, Cc1ccc(CCNC(=O)CSCc2ccc(F)cc2)cc1 8.48%, Cc1ccc(CSCCNC(=O)CSCc2ccc([N+](=O)[O-])cc2)cc1 6.03%, Cc1ccc(CSCC(=O)NCCc2ccccc2)cc1 -4.12%, CC1=C(C#N)C(c2ccc(O)cc2)C(C#N)=C(C)N1 11.8%, CCOc1ccc(NC(=O)CN2CCN(CC(=O)Nc3ccc(C(=O)OC)cc3)CC2)cc1 6.74%, C/C(=N\NC(=O)Cn1nc(C)c([N+](=O)[O-])c1C)c1ccc(Cl)s1 5.29%, COC(=O)c1scc2c(=O)cc(C(F)(F)F)[nH]c12 6.18%, Cc1cc(OCC(=O)N(C(C)C)C(C)C)cc(C)c1Br 7.37%, CC(=O)Oc1ccc(/C(C)=N/N2CCN(Cc3ccc(C)cc3)CC2)cc1 -1.21%, COc1ccccc1N1CCN(/N=C(\C)c2ccc(O)cc2)CC1 8.49%, COc1ccc(/C=N/N2CCN(c3ccccc3OC)CC2)cc1OC 1.46%, COc1cc(/C=N/N2CCN(Cc3ccc(C)cc3)CC2)cc(OC)c1O 25.8%, COc1ccccc1N1CCN(/N=C(\C)c2ccccc2O)CC1 9.26%, COc1ccc(/C=N/N2CCN(C)CC2)cc1OC 4.11%, COc1ccc(/C=N/N2CCN(c3ccccc3OC)CC2)cc1Br 5.46%, COc1ccc(/C=N/N2CCOCC2)cc1O 6.98%, COc1ccc(-c2cc([C@H]3[C@H]4C=CC[C@@H](C)[C@@H]4C(=O)N3Cc3ccccc3)ccc2F)cc1 4.49%, CCC(C)N(C(=O)COC(=O)c1ccc(=O)n(Cc2ccccc2)n1)C1CCS(=O)(=O)C1 (configuration not stated) 2.85%, CSc1nc(C(=O)N2CCc3c([nH]c4ccccc34)C2c2ccccn2)cs1 (configuration not stated) 3.69%, CCCCNC(=O)Cn1c(=O)c2c(ncn2CCC(C)C)n(Cc2ccccc2)c1=O 6.76%, CCOC(=O)/C=C1\SCC(=O)N1CC(=O)NC(c1ccccc1)c1ccccc1 5.26%, CN(CC(=O)Nc1cccc(F)c1)C(=O)CSc1ccccc1 1.63%, COc1ccccc1N1CCN(/N=C/c2cccc(O)c2)CC1 10.5%, COc1ccccc1N1CCN(/N=C/c2cccc(OC)c2O)CC1 -28.4%, COc1ccccc1N1CCN(/N=C/c2cc(OC)c(OC)c(OC)c2)CC1 -2.37%, COc1ccccc1N1CCN(/N=C\c2ccccc2)CC1 -17.8%, CC1CCCCC1NC(=O)CSc1nnc(CC(=O)Nc2ccccc2F)n1C (configuration not stated) 5.96%, O=C(C[C@@H]1C/C=C/CC[C@@H](Cc2ccc(F)cc2)C(=O)OCCNC1=O)N[C@H](CO)Cc1ccccc1 3.03%, COCC1CCN(Cc2cn(C)nc2-c2cccc(Cl)c2)C1 (configuration not stated) 1.3%, O=C(CCc1nnc2ccc(NCc3ccc(F)cc3)nn12)NC1CCCC1 12.4%, CC(C)C(=O)N(Cc1ccc2c(c1)OCO2)Cc1ccccn1 7.22%, c1ccc(CNCc2ccc3c(c2)OCO3)nc1 4.13%, O=C(CN1CCCc2ccccc21)Nc1cccc(S(=O)(=O)N2CCCC2)c1 9.73%, CNCc1c(C)nn(-c2ccccc2)c1C 8.94%, CCn1ccnc1CN(C)Cc1nc(-c2ccccc2)no1 -3.37%, C/C(=N\NC(=O)CSCc1ccccc1Cl)c1cccc(NC(=O)c2ccccc2)c1 4.95%, CC(=O)Nc1ccc(NC(=O)CSCc2ccccc2Cl)cc1 10.3%, Cc1ccccc1Nc1nc(N)nc(COC(=O)c2ccc3c(c2)OCCO3)n1 12.6%, O=C(Nc1ccccc1C(=O)Nc1ccc(F)cc1)c1ccco1 6.4%, CCOc1ccc(S(=O)(=O)N2CCN(C(=O)c3ccc(C)c(S(=O)(=O)N4CCOCC4)c3)CC2)cc1 5.86%, COc1ccc(CN2CCN(C(=O)CC(C)C)CC2)cc1Br 26.2%, COc1ccc(C(=O)N2CCN(C(=O)CC(C)C)CC2)cc1OC -1.21%, COc1ccc(CN2CCN(C(=O)CC(C)C)CC2)cc1 26.1%, COc1cc(OC)c(OC)cc1CN1CCN(C(=O)CC(C)C)CC1 12.8%, CCOc1cc(CN2CCCCCC2)ccc1OC 25.5%, COc1ccc(C(=O)N2CCN(Cc3cc(OC)c(O)c(OC)c3)CC2)cc1OC 18.5%
